High-throughput results deposited in PubChem BioAssay by National Center for Advancing Translational Sciences (NCATS).
Only some compounds are listed: those with a hit (about 0.87% of all), similar ones and a draw of the others.
FBPA coupling cs: counter-screen for Giardia aldolase inhibitors: coupling enzyme system | activity change, negative = inhibition, % at 58.2 µM, hits read low | 290,000 tested, 0.67% active | AID 2472 | coupling enzyme system counterscreen, AmpLite Red fluorescence; in the data active = activity change below about -30%
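Activity here indicates interference with the coupling reaction, not aldolase inhibition. Compounds at 57.5 uM final met coupling enzymes for 10 min at RT; substrate and AmpLite Red detection followed, with a 525/598 nm fluorescence read after 20 min.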
EPAC1 ag: agonists of human EPAC1; 360,000 tested, 0.073% active; EPAC1 agonist qHTS, biochemical assay; response scale: 100% = response to 6.5 mM cAMP; Potency, µM (top dose mostly 154 µM), usual class: activators; AID 720707; note: nearly all actives have a fitted effect of over 60% in size
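Nucleotide exchange by EPAC1 (100 nM) on Rap1B–BODIPY-GDP (250 nM) in the presence of 50 uM GDP is tracked fluorescently at 480/540 nm over 30 min. Signals are normalized to a 6.5 mM cAMP control.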
EPAC2 antagonist: EPAC2 (human) antagonism; Q8WZA2; EPAC2 GEF exchange of Rap1B-BODIPY-GDP, fluorescence; Potency, µM (highest dose often 114 µM), hits mostly inhibitors; 360,000 tested, 0.18% active; AID 720708; note: nearly all actives have a fitted effect of over 45% in size
USP1 inh: blocks the human USP1/UAF1 deubiquitinase complex; O94782; recombinant USP1/UAF1, Ub-Rhodamine cleavage fluorescence; Potency, µM (titrated, usually from 57.1 µM), hits mostly inhibitors; 390,000 tested, 0.23% active; note: nearly all actives have a fitted effect of over 60% in size
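1 nM enzyme complex + cpd, 15 min RT; start with Ub-Rho 150nM final; kinetic fluorescence ex 480/em 540, 6 reads q60 s. Buffer 50mM HEPES pH 7.8, 0.5mM EDTA, 0.1 mg/ml BSA, 1mM TCEP, 0.01% Tween-20.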
EPAC2 agonist: activates human EPAC2 exchange factor; EPAC2 activation, biochemical qHTS; response scale: 100% = 6.5 mM cAMP response; 360,000 tested, 0.079% active; Potency, µM (highest dose often 154 µM), actives largely listed as activators; Q8WZA2; note: nearly all actives have a fitted effect of over 50% in size
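Readout is BODIPY fluorescence (480 nm excitation, 540 nm emission), which falls as labeled GDP is exchanged off Rap1B. EPAC2 at 100 nM acted on 250 nM RAP1B-BODIPY-GDP with 50 uM GDP present.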
EPAC1 antagonist: EPAC1 (human) antagonism; EPAC1 GEF assay, Rap1b-BODIPY-GDP exchange fluorescence; Potency, µM (series often up to 115 µM), most hits filed as inhibitors; O95398; 360,000 tested, 0.14% active; note: nearly all actives have a fitted effect of over 50% in size
CASP1 inh CRC: confirmation of allosteric or competitive inhibitors of human caspase-1. Potency, µM (series often up to 57.5 µM), actives largely listed as inhibitors. 60 tested, 20% active. shares compounds with FBPA coupling cs. purified caspase-1, fluorogenic substrate cleavage; active = well fitted inhibition curve with a large enough effect in the main read-out, with a control signal flat; inconclusive = small, poorly fitted or top-dose-only effect, or a change in a side signal; inactive = no such curve, though single readings can be large or run the other way
CASP7 inh CRC: blocks human caspase-7 activity in concentration-response; shares compounds with FBPA coupling cs; recombinant caspase-7, fluorogenic substrate cleavage; Potency, µM (highest dose often 57.5 µM), most hits filed as inhibitors; 60 tested, under 10 active; active = well fitted inhibition curve with a large enough effect in the main read-out, with a control signal flat, not every such curve was filed as active; inconclusive = small, poorly fitted or top-dose-only effect, or a change in a side signal; inactive = no such curve, though single readings can be large or run the other way
Casp7 cysteine: caspase-7 inhibition with cysteine present | shares compounds with FBPA coupling cs | caspase-7 enzyme with cysteine, fluorogenic substrate, redox counterscreen | Potency, µM (highest dose often 57.5 µM), most hits filed as inhibitors | 60 tested, under 10 active; active = well fitted inhibition curve with a large enough effect in the main read-out, with a control signal flat; inconclusive = small, poorly fitted or top-dose-only effect, or a change in a side signal; inactive = no such curve, though single readings can be large or run the other way
Casp1 cysteine: inhibits caspase-1 in cysteine buffer, redox counter-screen; shares compounds with FBPA coupling cs; recombinant caspase-1, fluorogenic substrate, cysteine buffer; Potency, µM (top dose mostly 57.5 µM), actives largely listed as inhibitors; 60 tested, under 10 active; AID 929; active = well fitted inhibition curve with a large enough effect in the main read-out, with a control signal flat; inconclusive = small, poorly fitted or top-dose-only effect, or a change in a side signal; inactive = no such curve, though single readings can be large or run the other way
Hits are given with their value; . = inactive; ? = inconclusive; / = no result given. Unless noted, calls come from the whole dose curve; as a rule, active = well fitted curve in the direction sought with a large enough effect; inconclusive = small, poorly fitted or top-dose-only effect, or another doubt; inactive = no such curve, though single readings can be large; an effect the other way counts as inactive or inconclusive.

SMILES	FBPA coupling cs	EPAC1 ag	EPAC2 antagonist	USP1 inh	EPAC2 agonist	EPAC1 antagonist	others
O=c1[nH]c(=O)n(-c2ccccc2)c(O)c1/C=C/C=Nc1ccccc1	.	?	.	?	.	.
CCn1nc(-c2cccs2)nc2c(=O)n(C)c(=O)nc1-2	-69.2	.	?	0.224µM	.	?	CASP1 inh CRC=0.316µM;CASP7 inh CRC=0.631µM;Casp7 cysteine=.;Casp1 cysteine=.
Nc1cc(Cl)cc(C(=O)O)c1Cl	/	.	.	.	.	.
CNC(=O)Oc1cccc2c1OC(C)(C)C2	.	/	/	/	/	/
COc1ccc(C(=O)O)cc1OC	.	.	.	.	.	.
O=C1NC(=O)N(Cc2ccco2)C(=O)/C1=C/c1ccc(-c2cccc([N+](=O)[O-])c2)o1	.	.	.	?	.	50.1µM
O=C(O)c1cc[c]([Hg][Cl])cc1	/	.	.	.	.	.	CASP1 inh CRC=10µM;CASP7 inh CRC=.;Casp7 cysteine=.;Casp1 cysteine=2.51µM
COc1cc2c(cc1O)C[C@H]1NCCc3cc4c(c-2c31)OCO4	-30.9	.	.	?	.	.
O=c1c2ccccc2nc(/C=C/c2ccccc2O)n1-c1ccc(Br)cc1	/	/	/	.	/	/
